In test [1] the test system is E18 rat cortical neuron-glia co-culture. In words: fiber score / MBP score (myelination specific beyond OL differentiation) (ratio); higher = more myelination-specific MBP alignment. To be noted: treatment time: 8 days (DIV5-DIV13). In a few lines:
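Papain-dissociated primary E18 rat cortical co-cultures, plated at 20,000 cells/well on poly-d-lysine/laminin 96-well plates, were exposed to library compounds at 1 or 5 µM in myelination medium between DIV5 and DIV13. Following fixation in 4 % paraformaldehyde, cultures were stained for MBP, Olig2 and DAPI, and four 10X fields per well were analysed in duplicate wells. Values are the ratio of fiber score (continuous MBP fiber length per Olig2+ nucleus) to MBP score (thresholded MBP area × intensity per Olig2+ nucleus).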

Test [2] shares this test system. In words: myelination (MBP fiber length per Olig2+ nucleus), % of 1 µM DAPT response (DMSO = 0) (% of DAPT); higher = more myelination, active = 50 or more. To be noted: treatment time: 8 days (DIV5-DIV13). In a few lines: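 Myelination, expressed as continuous straight MBP fiber length per Olig2+ nucleus, was normalised to 0.1 % DMSO as 0 and a 1 µM positive control as 100. The cultures were primary E18 rat cortical co-cultures dissociated with papain and plated at 20,000 cells/well on poly-d-lysine/laminin-coated 96-well plates. They received library compounds at 1 or 5 µM in myelination medium between DIV5 and DIV13. Analysis covered four 10X fields per well in duplicate wells after 4 % paraformaldehyde fixation and immunostaining for MBP and Olig2 with DAPI.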

Molecules are shown by their SMILES. ± gives the standard deviation of the averaged measurements.

As to `O=C(CCCN1CCC(O)(c2ccc(Cl)cc2)CC1)c1ccc(F)cc1` [Haloperidol], the “fiber score / MBP score” value in test [1] (1 µM) came out at 0.526; in test [1] (5 µM) it was 0.498. Moreover, the values for the myelination in test [2] (1 µM) and in test [2] (5 µM) were -18 (inactive) and -13.9 (inactive), respectively.

Turning to `CN1CC(=O)N2[C@H](c3ccc4c(c3)OCO4)c3[nH]c4ccccc4c3C[C@@H]2C1=O` [Tadalafil], the figures for the “fiber score / MBP score” value in test [1] (1 µM) and in test [1] (5 µM) were 0.799 and 0.74, respectively. Further, the myelination in test [2] (1 µM) is -45.7 (inactive); in test [2] (5 µM) it was -34.9 (inactive).

Turning to `CN(C)[C@@H]1C(O)=C(C(N)=O)C(=O)[C@@]2(O)C(O)=C3C(=O)c4c(O)cccc4[C@@](C)(O)[C@H]3[C@H](O)[C@@H]12` [Oxytetracycline], the entries for the “fiber score / MBP score” value in test [1] (1 µM) and in test [1] (5 µM) were 0.993 and 0.668, respectively. The myelination in test [2] (1 µM) is -5.3 (inactive); in test [2] (5 µM), -10.5 (inactive).

With `NC[C@H](O)c1ccc(O)c(O)c1` [Norepinephrine], the “fiber score / MBP score” value in test [1] (1 µM) worked out at 0.663; in test [1] (5 µM) it was 0.756. Moreover, the myelination in test [2] (1 µM) was -41.6 (inactive); in test [2] (5 µM), -38.4 (inactive).

Consider `CC(C)NCC(O)c1ccc(NS(C)(=O)=O)cc1` (centres undefined) [Sotalol], for which the figures for the “fiber score / MBP score” value in test [1] (1 µM) and in test [1] (5 µM) were 0.726 and 0.499, respectively. Moreover, the myelination was -33.5 (inactive) in test [2] (1 µM) and -60.5 (inactive) in test [2] (5 µM).

Turning to `C[N+]1(C)CCC(OC(=O)C(O)(c2ccccc2)C2CCCC2)C1` (centres undefined) [Glycopyrrolate], the “fiber score / MBP score” value in test [1] (1 µM) came to 0.689 ± 0.14; in test [1] (5 µM), 0.888 ± 0.085. Also, the myelination is -12.1 (inactive) in test [2] (1 µM) and -2.31 (inactive) in test [2] (5 µM).

In the case of `C[C@H]1COc2c(C3(N)CC3)c(F)cc3c(=O)c(C(=O)O)cn1c23` [Pazufloxacin], the figures for the “fiber score / MBP score” value in test [1] (1 µM) and in test [1] (5 µM) were 0.814 and 1.19, respectively. Besides, the values for the myelination in test [2] (1 µM) and in test [2] (5 µM) were -22.4 (inactive) and 17.6 (inactive), respectively.

Regarding `CNCCCC12CCC(c3ccccc31)c1ccccc12` [Maprotiline], the “fiber score / MBP score” value was 0.656 in test [1] (1 µM) and 0.581 in test [1] (5 µM). The myelination is -27.8 (inactive) in test [2] (1 µM) and -25.1 (inactive) in test [2] (5 µM).

As to `CC1(C)O[C@@H]2[C@@H](CO[C@@]3(COS(N)(=O)=O)OC(C)(C)O[C@@H]23)O1` [Topiramate], the figures for the “fiber score / MBP score” value in test [1] (1 µM) and in test [1] (5 µM) were 0.669 and 0.896, respectively. Moreover, the myelination in test [2] (1 µM) is -20.2 (inactive); in test [2] (5 µM), -11.6 (inactive).

On to `CC(C)(C)NC[C@H](O)COc1nsnc1N1CCOCC1` [Timolol], for which the “fiber score / MBP score” value in test [1] (1 µM) was determined as 0.869; in test [1] (5 µM), 1.02. The myelination in test [2] (1 µM) is -4.47 (inactive); in test [2] (5 µM), -1.56 (inactive).

Turning to `COc1ccc(-c2oc3c(CC=C(C)C)c(O[C@@H]4O[C@H](CO)[C@@H](O)[C@H](O)[C@H]4O)cc(O)c3c(=O)c2O[C@@H]2O[C@@H](C)[C@H](O)[C@@H](O)[C@H]2O)cc1` [Icariin], the figures for the “fiber score / MBP score” value in test [1] (1 µM) and in test [1] (5 µM) were 0.673 and 0.958, respectively. Also, the myelination in test [2] (1 µM) is -14.4 (inactive); in test [2] (5 µM), -5.53 (inactive).

As to `COc1ccc(CC(C)NCC(O)c2ccc(O)c(NC=O)c2)cc1` (centres undefined) [Formoterol], the “fiber score / MBP score” value in test [1] (1 µM) is 0.702; in test [1] (5 µM), 0.726. For the same molecule, the myelination was -12.6 (inactive) in test [2] (1 µM) and -14.5 (inactive) in test [2] (5 µM).

For the molecule `CCc1nn(CCCN2CCN(c3cccc(Cl)c3)CC2)c(=O)n1CCOc1ccccc1` [Nefazodone], the “fiber score / MBP score” value in test [1] (1 µM) was 0.932; in test [1] (5 µM) it was 0.76. Further, the myelination in test [2] (1 µM) was 2.86 (inactive); in test [2] (5 µM), 2 (inactive).

Turning to `NS(=O)(=O)c1cc(C2(O)NC(=O)c3ccccc32)ccc1Cl` (centres undefined) [Chlorthalidone], the “fiber score / MBP score” value was 1.29 in test [1] (1 µM) and 1.09 in test [1] (5 µM). The myelination in test [2] (1 µM) was 18.9 (inactive); in test [2] (5 µM) it was 7.87 (inactive).

As to `C[C@@H]1C[C@H]2[C@@H]3CCC4=CC(=O)C=C[C@]4(C)[C@@]3(F)[C@@H](O)C[C@]2(C)[C@H]1C(=O)CO` [Desoximetasone], the figures for the “fiber score / MBP score” value in test [1] (1 µM) and in test [1] (5 µM) were 0.95 and 0.758, respectively. Besides, the figures for the myelination in test [2] (1 µM) and in test [2] (5 µM) were 7.66 (inactive) and -8.43 (inactive), respectively.

For the molecule `CCCNC(C)C(=O)Nc1ccccc1C` (centres undefined) [Prilocaine], the “fiber score / MBP score” value is 0.73 in test [1] (1 µM) and 1.1 in test [1] (5 µM). For the same molecule, the myelination is -5.12 (inactive) in test [2] (1 µM) and 9.24 (inactive) in test [2] (5 µM).

Consider `CCc1c(C)[nH]c2c1C(=O)C(CN1CCOCC1)CC2` (centres undefined) [Molindone], for which the “fiber score / MBP score” value stood at 0.619 in test [1] (1 µM) and 0.498 in test [1] (5 µM). Further, the myelination in test [2] (1 µM) was -21 (inactive); in test [2] (5 µM), -25.8 (inactive).

`C=C1/C(=C\C=C2/CCC[C@]3(C)[C@@H]([C@H](C)CCCC(C)(C)O)CC[C@@H]23)C[C@@H](O)C[C@@H]1O` [Calcitriol]: the “fiber score / MBP score” value in test [1] (1 µM) is 0.737; in test [1] (5 µM) it was 0.531. Further, the values for the myelination in test [2] (1 µM) and in test [2] (5 µM) were -11.1 (inactive) and 6.28 (inactive), respectively.

For the molecule `CC1(C)S[C@@H]2[C@H](/N=C/N3CCCCCC3)C(=O)N2[C@H]1C(=O)O` [Amdinocillin], the “fiber score / MBP score” value came to 0.728 in test [1] (1 µM) and 0.866 in test [1] (5 µM). Moreover, the results for the myelination in test [2] (1 µM) and in test [2] (5 µM) were -21.5 (inactive) and -5.42 (inactive), respectively.

Turning to `CC(=O)OCC(=O)[C@@]1(O)CC[C@H]2[C@@H]3CCC4=CC(=O)CC[C@]4(C)[C@H]3C(=O)C[C@@]21C` [Cortisone acetate], the “fiber score / MBP score” value in test [1] (1 µM) turned out to be 0.82; in test [1] (5 µM) it was 0.732. Also, the values for the myelination in test [2] (1 µM) and in test [2] (5 µM) were -45.2 (inactive) and -20.1 (inactive), respectively.

With `N[C@@H]1CONC1=O` [Cycloserine], the entries for the “fiber score / MBP score” value in test [1] (1 µM) and in test [1] (5 µM) were 0.562 ± 0.18 and 0.637, respectively. Moreover, the values for the myelination in test [2] (1 µM) and in test [2] (5 µM) were -22.5 (inactive) and -32.4 (inactive), respectively.

As to `CC(C(=O)O)c1cccc(C(=O)c2ccccc2)c1` (centres undefined) [Ketoprofen], the “fiber score / MBP score” value in test [1] (1 µM) amounted to 0.813; in test [1] (5 µM), 0.972. Besides, the figures for the myelination in test [2] (1 µM) and in test [2] (5 µM) were -5.15 (inactive) and -3.55 (inactive), respectively.

With `CCOC(=O)c1ncn2c1CN(C)C(=O)c1cc(F)ccc1-2` [Flumazenil], the “fiber score / MBP score” value in test [1] (1 µM) came to 0.859; in test [1] (5 µM) it was 0.835. Further, the figures for the myelination in test [2] (1 µM) and in test [2] (5 µM) were -6.81 (inactive) and -19.8 (inactive), respectively.

For `NCC(=O)CCC(=O)O` [Aminolevulinic Acid], the “fiber score / MBP score” value in test [1] (1 µM) is 1.11; in test [1] (5 µM) it was 1.44. Moreover, the myelination in test [2] (1 µM) was 0.461 (inactive); in test [2] (5 µM), 39.4 (inactive).

In the case of `C[C@H](N[C@@H](CCc1ccccc1)C(=O)O)C(=O)N1CCC[C@H]1C(=O)O` [Enalaprilat], the “fiber score / MBP score” value came to 0.936 in test [1] (1 µM) and 0.731 in test [1] (5 µM). The myelination was -2.57 (inactive) in test [2] (1 µM) and -9.9 (inactive) in test [2] (5 µM).

As for `CS(=O)(=O)OCCCCOS(C)(=O)=O` [Busulfan], the “fiber score / MBP score” value was 0.646 in test [1] (1 µM) and 1.46 in test [1] (5 µM). For the same molecule, the myelination is -6.35 (inactive) in test [2] (1 µM) and 46.7 (inactive) in test [2] (5 µM).

The values are drawn from the supplement of paper PMC4840960.
